Potency and affinity values are given separately. Activity calls are given as the source filed them.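 How the source made its calls: active means toxic compound whose fitted half-effect dose of signal loss is at most twice its top tested dose; inconclusive means flat fit losing 30 to 70% signal, or poor fit; inactive means the rest.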
Test: cytotoxicity in HeLa cells, dose response, cytotoxicity control, cell-based, plate reader, dry powder (AID 651946)
Conditions: HeLa viability, ATP luminescence (CellTiter-Glo), 48 h; series mostly up to 26 µM

| SMILES | outcome |
| --- | --- |
| Cc1ccccc1-c1nnc(SCc2ccccc2)o1 | inactive |
| c1ccc(Cn2cc(CSc3nnc(C4CCCC4)o3)nn2)cc1 | inactive |
| Cc1cccc(CSc2nnc(-c3ccccc3)o2)c1 | inactive |
| Clc1ccccc1-c1nnc(SCc2ccccc2)o1 | inactive |
| Clc1cccc(CSc2nnc(-c3ccccc3)o2)c1 | inactive |
| FC(F)(F)c1ccccc1-c1nnc(SCc2ccccc2)o1 | inactive |
| CN(C)CCSc1nnc(-c2ccccc2)o1 | inactive |
| Fc1ccc(Cn2cc(CSc3nnc(C4CCC4)o3)nn2)cc1 | inactive |
| FC(F)(F)CNCCSc1nnc(-c2ccccc2)o1 | inactive |
| c1ccc(-n2cc(CSc3nnc(C4CCC4)o3)nn2)cc1 | inactive |
| O=S(Cc1cn(Cc2ccc(F)cc2)nn1)c1nnc(-c2ccc(Cl)cc2)o1 (configuration not stated) | inactive |
| CS(=O)(=O)c1ccc(CSc2nnc(-c3ccccc3)o2)cc1 | inactive |
| c1ccc(CSc2nnc(-c3cnco3)o2)cc1 | inactive |
| CN(Cc1ccccc1)c1nnc(-c2ccccc2)o1 | inactive |
| CC1(O)CN(CCSc2nnc(-c3ccccc3)o2)C1 | inactive |
| c1ccc(CSc2nnc(C3CCCC3)o2)cc1 | inactive |
| c1ccc(CSc2nnc(-c3ccccn3)o2)cc1 | inactive |
| FC(F)(F)c1cccc(-c2nnc(SCc3ccccc3)o2)c1 | inactive |
| Fc1ccc(CSc2nnc(-c3ccncc3)o2)cc1 | inactive |
| Fc1ccccc1-c1nnc(SCc2ccccc2)o1 | inactive |
| Fc1ccc(CSc2nnc(-c3cccnc3)o2)cc1 | inactive |
| Fc1cccc(-c2nnc(SCc3ccccc3)o2)c1 | inactive |
